SMILES strings stand for the structures. Results filed as inconclusive are left out. Activity calls are given as the source filed them. Rule for the calls: active = hit-call score of the fitted dose curve at least 0.9, where 1 is the maximum; inactive = score below 0.9.

Read-out in the assay: ABC Transporter (ABCB11), ABCB11 (gene 8647)
Nature of the assay: CLD_ABCB11_24hr: CellzDirect (CLD) Gene Expression Assay for ABC Transporter (ABCB11) at 24 hours (AID 2283674). Here is the method: CLD_24hr is a cell-based, multiplexed-readout assay that uses hepatocyte, a human liver primary cell, with measurements taken at 24 hours after chemical dosing in a 96-well plate.CLD_ABCB11_24hr is one of 16 assay component(s) measured or calculated from the CLD_24hr assay. It is designed to make measurements of mRNA induction, a form of inducible reporter, as detected with chemiluminescence signals by Quantitative Nuclease Protection Assay (qNPA) technology.Data from the assay component CLD_ABCB11_24hr was analyzed at the endpoint, CLD_ABCB11_24hr, in the positive analysis fitting direction relative to DMSO as the negative control and baseline of activity. Using a type of inducible reporter, gain-of-signal activity can be used to understand changes in the reporter gene as they relate to the gene ABCB11. Furthermore, this assay endpoint can be referred to as a primary readout. To generalize the intended target to other relatable targets, this assay endpoint is annotated to the transporter intended target family, where subfamily is ABC transporter.
Human hepatocyte cultures were treated daily for two consecutive days with fresh dosing solutions containing appropriate concentrations of the 320 ToxCast chemicals (chemical identities were blinded to CellzDirect and other ToxCast collaborators), vehicle control (0.2% DMSO), and positive control inducers as summarized in Table 1. Due to the large number of treatment groups and chemicals examined, the ToxCast chemicals were divided into two groups (spanning two independent cultures of hepatocytes from separate donor preparations (Hu778: ToxCast plates 1 and 2; Hu776: ToxCast plates 3 and 4). Each preparation of human hepatocyte cultures was treated with respective vehicle control, medium only control, set of six positive controls/reference chemicals for the five hepatic receptor pathways, and a subset of eight of the ToxCast chemicals (indoxacarb, pyrithiobac-sodium, norflurazon, cyhalofop-butyl, methomyl, thiram, acetochlor, and propiconazole). These replicate data, coupled with internal replicates designed within the blinded ToxCast chemical library, provided additional data to evaluate interindividual differences between hepatocyte preparations and their potential impact on chemical profiles.Cell morphology and integrity were evaluated using phase-contrast microscopy as an indicator of hepatocyte cell health (Tyson & Green, 1987). Cultures for each treatment group (i.e., media, vehicle [0.2% DMSO], positive control inducers [multiple concentrations], and the ToxCast chemicals [multiple concentrations]) were observed and cell morphology was assessed relative to vehicle control cultures at each harvest time point (0, 6, 24, or 48 h). […] Images were evaluated at the conclusion of the study to assess changes in cell integrity and account for the effects of chemical exposure on uncharacteristic changes in concentration-dependent gene expression profiles. The results from these determinations of apparent cytotoxicity were annotated (yes/no) alongside the corresponding qNPA data for reference.At the conclusion of each treatment period, hepatocyte cultures (96-well) were washed with 1 volume of HBSS, lysed by addition of 25 ul ArrayPlate lysis buffer (HTG, Tucson, AZ), and 70 ul/well of Denaturation Oil, denatured by incubation at 95C for 10 min, and frozen at approximately -70C until analysis by nuclease protection assay (qNPA) (Roberts et al., 2007). For qNPA analysis, cell lysates were thawed at 50C for approximately 30 min, qNPA probes were added, and samples were incubated at 95C for 10 min to begin the detection process by denaturing the target RNA, dissociating the duplexes and secondary structure hybridization. At the conclusion of the hybridization period, S1 nuclease reagent was added to each sample to digest all nonprotected nucleotides at 50C for 60-90 min. […]
In the case of `Clc1nc(Cl)nc(Nc2ccccc2Cl)n1`, the call was inactive.

As for `COC(=O)NS(=O)(=O)c1ccc(N)cc1`, the call was inactive.

On to `COCc1cnc(C2=NC(C)(C(C)C)C(=O)N2)c(C(=O)O)c1` (centres undefined), for which the outcome was inactive.

`CC(C)C1(C)N=C(c2ncccc2C(=O)O)NC1=O` (centres undefined): the compound was classed as inactive.

For the compound `O=c1n(Cl)c(=O)n(Cl)c(=O)n1Cl`, the compound was classed as inactive.

For the compound `CCNC(=O)NC(=O)C(C#N)=NOC`, the compound was classed as inactive.

For the compound `COP(=S)(OC)SCn1nnc2ccccc2c1=O`, the result was inactive.

For the compound `O=P(O)(O)CCCl`, the compound was called inactive.

Take `COCC(C)N(C(=O)CCl)c1c(C)csc1C` (centres undefined): the call was inactive.

Turning to `Cc1nc(N(C)C)nc(OC(=O)N(C)C)c1C`, the compound was classed as inactive.

On to `COCC(=O)N(c1c(C)cccc1C)C(C)C(=O)OC` (centres undefined), for which the call was inactive.

On to `COP(=O)(OC)O/C(C)=C/C(=O)N(C)C`, for which the call was inactive.

`COc1cc(OC)nc(NC(=O)NS(=O)(=O)c2ncccc2OCC(F)(F)F)n1`: the result was inactive.

Regarding `CCCCOCN(C(=O)CCl)c1c(CC)cccc1CC`, the outcome was inactive.

`CS(=O)(=O)c1ccc(C(=O)C2C(=O)CCCC2=O)c([N+](=O)[O-])c1`: the outcome was inactive.

On to `C=C(C)CN(CC)c1c([N+](=O)[O-])cc(C(F)(F)F)cc1[N+](=O)[O-]`, for which the compound was called inactive.

In the case of `CC(C)NC(=O)N1CC(=O)N(c2cc(Cl)cc(Cl)c2)C1=O`, the call was inactive.

Regarding `CCOc1nc(F)cc2nc(S(=O)(=O)Nc3c(Cl)cccc3Cl)nn12`, the outcome was inactive.

Take `CC(C)N1C(=O)N(c2ccccc2)CSC1=NC(C)(C)C`: the call was inactive.

Consider `COC(=O)c1c(C(F)F)nc(C(F)(F)F)c(C2=NCCS2)c1CC(C)C`, for which the compound was classed as inactive.

Take `Cc1cnc(C2=NC(C)(C(C)C)C(=O)N2)c(C(=O)O)c1` (centres undefined): the call was inactive.

In the case of `CC(C)N1C(=O)c2ccccc2NS1(=O)=O`, the compound was classed as inactive.

Take `OC(c1ccc(Cl)cc1)(c1ccc(Cl)cc1)C(Cl)(Cl)Cl`: the call was inactive.

In the case of `CCOP(=O)(OCC)Oc1nc(Cl)c(Cl)cc1Cl`, the result was inactive.

These data come from PubChem BioAssay (EPA / NIEHS).
